# From PubChem BioAssay AID431 (Sanford-Burnham Center for Chemical Genomics, 2006)
# Hit rate of the full screen: of about 63,000 compounds, about 1,100 (1.7%) were called active.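 Rule for the calls: active = compounds whose percent cytotoxicity in the single-dose primary screen, scaled between solvent and toxic-drug controls, exceeds 50; inactive = the rest.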 For the sample, actives were picked, then their nearest neighbours and some compounds at random. Potency and affinity values are given separately.
# Assay: viability loss of HPDE-C7K cells – cell-based, fluorescence, HTS, primary screen (AID 431);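 note: 0% = DMSO solvent wells and 100% = doxorubicin-treated wells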
# Conditions: HPDE-C7K KRASV12 cells, Alamar Blue viability, 48 h; at 10 µM; stronger effect = higher value
row,SMILES,cytotoxicity
1,Cc1ccc2c(c1)nnn2C1CCN(C(=O)c2cccs2)CC1,-4.8% (inactive)
2,COCCNC(=O)CN1CCC(NC(=O)Nc2ccccc2)CC1,-1% (inactive)
3,Cc1nn(-c2ccccc2)c(OC(=O)c2cccs2)c1S(=O)(=O)c1ccccc1,1.2% (inactive)
4,CCC1CCCCN1CCNC(=O)C1CCN(S(=O)(=O)c2c(C)noc2C)CC1 (centres undefined),-6.9% (inactive)
5,CCOc1cccc(-c2nc3cc(C)ccc3o2)c1,-4.3% (inactive)
6,Cc1ccc(Cl)cc1NC(=O)c1ocnc1C,0.3% (inactive)
7,Cc1nnc(Sc2nc(Sc3nnc(C)s3)nc(N3CCN(C)CC3)n2)s1,102% (active)
8,CCC(C)(C(=O)NC1CCCCC1)N(CC1CCCO1)C(=O)c1ccccn1 (centres undefined),-5.6% (inactive)
9,Cc1cc(C)n2cc(CSc3nnnn3-c3ccccc3C)nc2n1,-17.4% (inactive)
10,Cc1cc2cc(CNC(=O)c3ccc4c(c3)OCO4)ccc2[nH]1,15.6% (inactive)
11,COCCNC(=O)CN1CCOc2ccccc21,-4.3% (inactive)
12,O=C(CSCc1ccco1)c1cccs1,-15.8% (inactive)
13,O=C(CCNC(=O)Cn1ccc2ccccc2c1=O)NCCCN1CCN(c2ccccc2F)CC1,-16.9% (inactive)
14,O=C(CN(Cc1ccccc1F)S(=O)(=O)c1ccc(Cl)cc1)NCCCO,-0.2% (inactive)
15,COc1ccc2c(c1)C(=O)CC(c1ccccc1F)O2 (centres undefined),7.5% (inactive)
16,CCOC(=O)C1CCN(c2nc3ccccc3nc2C(C#N)C(=O)OC(C)COC)CC1 (centres undefined),6.6% (inactive)
17,C=CCOC(=O)C1=C(C)NC(SCC(=O)N(CC)CC)=C(C#N)C1c1ccco1 (centres undefined),-4.1% (inactive)
18,OC1C=CSc2nc3ccccc3n21 (centres undefined),-17.8% (inactive)
19,COc1cccc(N(CC(=O)NC(C)(C)C)C(=O)C2CSC(=O)C2)c1 (centres undefined),-24.1% (inactive)
20,C=CCn1c(N)c(-c2nc3ccccc3n2C)sc1=S,50.1% (active)
21,COC(=O)c1c(F)c(F)c(N2CCOCC2)c(F)c1F,-3.4% (inactive)
22,O=C(O)CCN1C(=O)C2C3C=CC(C3)C2C1=O (centres undefined),4.7% (inactive)
23,CCC(=O)Nc1ccc(OC)cc1OC,-5.2% (inactive)
24,c1ccc2c(c1)[nH]c1c(N3CCOCC3)ncnc12,-3.2% (inactive)
25,Cc1cc(N2C(=O)C(=O)/C(=C(/O)c3ccc(Cl)cc3)C2c2cccc(Br)c2)no1 (centres undefined),60.6% (active)

row,SMILES,cytotoxicity
1,NC(=O)c1ccccc1NC(=O)CCc1ccccc1,3.2% (inactive)
2,Cc1ccc(C#N)c(SCc2cc3c(cc2Cl)OCO3)n1,2.4% (inactive)
3,CC(C)NC(=O)CN(C(=O)CCC(=O)Nc1ccccn1)c1ccc(F)c(Cl)c1,2.5% (inactive)
4,COc1ccc(CN(C(=O)CSc2nnc(-c3ccccc3F)o2)c2ccc(F)cc2)cc1,16.8% (inactive)
5,CCn1c(SCC(=O)c2cc(OC)ccc2OC)nnc1C1CC1,4.1% (inactive)
6,CCn1c(=N)n(CC(O)c2ccco2)c2ccccc21 (centres undefined),-9.8% (inactive)
7,O=C1c2cccnc2C(O)N1Cc1cccs1 (centres undefined),-24.1% (inactive)
8,O=C(Cc1ccccc1)N(c1ccc(F)cc1)C1C=CS(=O)(=O)C1 (centres undefined),3.4% (inactive)
9,NC1=NC2(CCC(c3ccccc3)CC2)n2c(nc3ccccc32)N1 (centres undefined),68.7% (active)
10,Clc1ccc2oc(-c3ccccc3)nc2c1,3.5% (inactive)
11,CC(=O)OC1CC2(C)C(=O)CCC2C2CCc3cc(O)ccc3C12 (centres undefined),-12.1% (inactive)
12,Cc1cc(N2CCC(C(=O)Nc3ccc(F)cc3)CC2)nc(-c2ccccc2)n1,-0.7% (inactive)
13,COC(=O)/C(=C1/Oc2cc3c(cc2S1)OCO3)C(F)(F)F,-15.1% (inactive)
14,Cn1c(-c2ccc3c(c2)OCO3)cnc1NCc1ccc(Cl)cc1,62.3% (active)
15,CCS(=O)(=O)c1nnnn1-c1ccccc1S(C)(=O)=O,36.8% (inactive)
16,COc1ccc(C2c3c(-c4cc(Cl)c(C)cc4O)n[nH]c3C(=O)N2Cc2cccnc2)cc1OC (centres undefined),14.2% (inactive)
17,Cc1ccccc1Cn1c(=O)n(CCCC(=O)NCc2ccco2)c(=O)c2ccccc21,-20.6% (inactive)
18,Clc1ccc(C2=Nn3c(nnc3-c3n[nH]c4c3CCC4)SC2)cc1Cl,71.9% (active)
19,Cc1cc(C2=CC(C)(c3cc(C)oc3C)Nc3nc(C(F)(F)F)nn32)c(C)o1 (centres undefined),56.2% (active)
20,Cc1ccc(NC(=O)CSC2=C(C#N)C(c3ccco3)C3=C(CC(C)(C)CC3=O)N2)cc1 (centres undefined),54.3% (active)
21,Cc1cc(N2CCN(C(=O)c3ccco3)CC2)n2nc(C)c(-c3ccccc3)c2n1,13.2% (inactive)
22,Cc1ccc(CNC(=O)C2CCN(S(=O)(=O)c3cccs3)CC2)o1,-10.5% (inactive)
23,O=C(CC(SCc1ccco1)c1ccc(O)cc1)c1cccs1 (centres undefined),57.7% (active)
24,CCOc1ccc(OCC)c(NC(=O)CN2CCN(c3cccc(C)c3C)CC2)c1,-0.1% (inactive)
25,CN(C)c1ccc(-c2nn3c(-c4cccnc4)nnc3s2)cc1,-11.9% (inactive)

row,SMILES,cytotoxicity
1,CNCCCN1c2ccccc2CCc2ccccc21,17.5% (inactive)
2,Cc1cc(NC(=O)c2cnn3c(C(F)F)cc(C4CC4)nc23)no1,20.6% (inactive)
3,COCCOC(=O)C1=C(C)NC(SCC(=O)NC(C)(C)C)=C(C#N)C1c1ccco1 (centres undefined),2.3% (inactive)
4,CC(C)CC(=O)Nc1ncnc2c1C(=O)CC(C)(C)C2,-2.6% (inactive)
5,Cc1cccc(S(=O)(=O)c2c(N)n(/N=C/c3cccnc3)c3nc4ccccc4nc23)c1,23.4% (inactive)
6,CC(=O)NC1(C(F)(F)F)C(=O)Nc2c1c(=O)[nH]c(=O)n2Cc1ccco1 (centres undefined),-16.1% (inactive)
7,CCC(NC(=O)Nc1nccs1)(C(F)(F)F)C(F)(F)F,-11.8% (inactive)
8,CC(=O)Nc1cccc(OCC(O)Cn2cnc3ccccc32)c1 (centres undefined),3.6% (inactive)
9,COc1ccc(C2C3=C(CCCC3=O)Nc3nc(C(F)(F)F)nn32)cc1OC (centres undefined),-12.5% (inactive)
10,O=C(O)c1cccc(S(=O)(=O)Nc2ccc3oc(=O)sc3c2)c1,6.5% (inactive)
11,CCOC(=O)CSc1nc2ccsc2c(=O)n1C1CCN(C(=O)OCC)CC1,8% (inactive)
12,COc1ccc(OC)c(NC(=O)CSc2nnc(CNC(=O)COc3ccc(Cl)cc3)o2)c1,-3% (inactive)
13,CN(C)c1ccc(-c2nn3c(-c4ccc(Cl)cc4Cl)nnc3s2)cc1,50.5% (active)
14,COc1ccc(N2C(=O)C(CC(=O)Nc3ccccc3)N(Cc3ccc4c(c3)OCO4)C2=O)cc1 (centres undefined),-9% (inactive)
15,CN(Cc1ccccc1)C(=O)CCCn1c(=O)[nH]c2cc(Cl)ccc2c1=O,-8.5% (inactive)
16,O=C(CSc1nnnn1-c1ccc2c(c1)CCC2)NCc1cccs1,13.2% (inactive)
17,COc1ccccc1-c1nnc2n1N=C(C)CS2,-13.6% (inactive)
18,O=C1N=c2ccccc2=C1c1sc(=S)n(CC2CCCO2)c1O (centres undefined),20.6% (inactive)
19,O=C(NC1CCCCCCC1)c1c(O)c2ccccc2[nH]c1=O,-19.1% (inactive)
20,Cc1nonc1NC(=O)Nc1cccnc1,5.4% (inactive)
21,COc1ccc(C(=O)n2cnc(N)n2)cc1,6.1% (inactive)
22,O=C(COC(=O)C(O)c1ccccc1)NC12CC3CC(CC(C3)C1)C2 (centres undefined),-12.9% (inactive)
23,CCC(CC)C(=O)Nc1ccccc1NC(C)=O,-16% (inactive)
24,CCOC(=O)c1ccc(Oc2cc(C)nc(SC)n2)cc1,55.4% (active)
25,O=C(Nc1ccccc1-c1nc2ccccc2o1)c1ccc2c(c1)OCCO2,79% (active)

row,SMILES,cytotoxicity
1,Cn1nnnc1Sc1nc(-c2cccnc2)nc2ccccc12,109% (active)
2,CCOc1ccc2[nH]c(O)c(NC(C)=O)c2c1,-16.9% (inactive)
3,COc1ccc(N2CCN(CCCNC(=O)CCCn3c(=O)[nH]c4ccsc4c3=O)CC2)cc1,10.4% (inactive)
4,CCOc1ccc(C2CC(=O)c3c([nH]c(C(=O)OC)c3C)C2)cc1OC (centres undefined),6.3% (inactive)
5,COc1cc([C@@H]2c3cc4c(cc3[C@H](O)[C@H]3COC(=O)[C@H]23)OCO4)cc(OC)c1OC,70% (active)
6,CC1(C)Cc2c(c(N3CCOCC3)nc3snc(Br)c23)CO1,-11% (inactive)
7,COC(=O)c1ccccc1NC(=O)CSc1nnnn1C1CCCCC1,0.6% (inactive)
8,CC(=O)Oc1ccc2cc(-c3nc4ccccc4n3C)c(=O)oc2c1,-1.4% (inactive)
9,Cc1ccc(-n2c(N)c(-c3nc4ccccc4n3C)sc2=S)cc1,9.5% (inactive)
10,CCn1ncc(C2=NOC(C(=O)NCc3ccccc3)C2)c1C (centres undefined),48.7% (inactive)
11,COc1ccc(-c2cnc(N)nc2-c2ccc(OC)cc2O)cc1,-1.3% (inactive)
12,COC(=O)c1ccc(S(=O)(=O)N2C3CCC2CC(NC(=O)NC2CCCCC2)C3)cc1 (centres undefined),-5.3% (inactive)
13,COc1cccc(NC(=O)C2CCCN(S(=O)(=O)c3cccc4cccnc34)C2)c1 (centres undefined),20.1% (inactive)
14,COc1ccccc1C1C=C(c2ccccc2)Nc2nnnn21 (centres undefined),25.4% (inactive)
15,CC(C)n1nc(C(=O)Nc2nc3ccc(S(C)(=O)=O)cc3s2)c2ccccc2c1=O,53.7% (active)
16,O=C(Cc1cc(=O)[nH]c(=O)[nH]1)N1CCN(C(=O)c2ccco2)CC1,7.1% (inactive)
17,CN1CCN(C(=O)c2cc3c(n(-c4ccccc4)c2=O)CC(C)(C)CC3=O)CC1,-5% (inactive)
18,O=C(Nc1nc2ccccc2n1CCN1CCCC1)c1ccc(Cl)cc1,62.1% (active)
19,Cc1nnc(SCC(=O)N2CCN(S(=O)(=O)c3ccccc3)CC2)[nH]c1=O,1.8% (inactive)
20,COc1ccc(NS(=O)(=O)c2cc(C)ccc2C)cc1,35.3% (inactive)
21,CC1(C)CC(=O)c2cnc(NC(=O)CCc3ccccc3)nc2C1,-12.6% (inactive)
22,CCOC(=O)c1cnc(SC2CC(=O)N(c3ccc(OC)c(OC)c3)C2=O)nc1N (centres undefined),-9.5% (inactive)
23,CCC(CC)C(=O)NCCc1cc2c(OC)ccc(OC)c2[nH]c1=O,7.1% (inactive)
24,CC(=O)Nc1cccc(NC(=O)CSc2ncc(-c3ccc(Cl)cc3)n2Cc2ccco2)c1,83.5% (active)
